Measured values published in the supplement of paper PMC3842684.

Assays:
[1] = test system: P. falciparum NF54-pfs16-GFP early (I-III) stage gametocytes; assay: relative % inhibition of viable gametocyte number; higher = more gametocytocidal; conditions: stage: early (I-III) gametocyte, incubation 72 h
In short: (§1)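 Magnet-isolated NF54 pfs16-GFP gametocytes at early (I/IIa, day 2) or late (day 8) stage were exposed to compound at 5 or 0.5 µM for 72 h at 37°C, 5% CO2, 5% O2, at 10% parasitaemia and 0.1% haematocrit. Elongated GFP objects with MitoTracker Red signal above cut-off were counted as viable by confocal imaging. Relative inhibition was normalised to in-plate vehicle and positive-control wells.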

[2] = test system: P. falciparum NF54-pfs16-GFP late (IV-V) stage gametocytes; assay: as above; conditions: stage: late (IV-V) gametocyte, incubation 72 h
In short: as §1

Row | Compound | relative % inhibition ([1]; 0.5 µM) [%] | relative % inhibition ([1]; 5 µM) [%] | relative % inhibition ([2]; 0.5 µM) [%] | relative % inhibition ([2]; 5 µM) [%]
1 | CC1CCN(Cc2c(O)ccc3cc(-c4nc5ccccc5s4)c(=O)oc23)CC1 | 2.97 | 94.7 | 18.2 | 18.4
2 | CCC(=O)Nc1nnc(Cc2ccc(OC)c(OC)c2)s1 | 16.8 | 4.14 | 0.759 | 6.51
3 | CC1CC2=C(CC1CNCCCN(C)C)C(C)(C)CCC2 (configuration not stated) | 33.8 | 97.1 | 20.7 | 85.3
4 | O=C(NC1CCCCC1)C(c1cccs1)N(CCc1ccccc1)C(=O)c1ccco1 (configuration not stated) | 0.574 | 17.5 | 5.55 | 6.74
5 | O=C(Nc1ccc(Br)cc1)Nc1cccc(Cl)c1 | 20 | 26.8 | -8.75 | -6.59
6 | CC1CCN(Cc2ccc(NC(=O)c3cc4ccc5cccnc5c4[nH]3)cc2)CC1 | 19.6 | 94 | 0.926 | 12
7 | CCCCCn1c(=N)n(CC(O)COc2cccc(C)c2)c2ccccc21 (configuration not stated) | 37.7 | 74.5 | -3.63 | 56
8 | COc1ccc(Nc2nc(NN=Cc3ccc(O)cc3)nc(Nc3ccc([N+](=O)[O-])cc3)n2)cc1 | -0.568 | 101 | -4.05 | 31.8
9 | CCCN(CCC)CCCNC(=O)c1cc2c(-c3ccc(OC)c(OC)c3)nn(C)c2s1 | 29.6 | 43.5 | 18.3 | -7.44
10 | COc1cccc(-c2nn(C)c3sc(C(=O)NCCN4CCN(c5ccccc5F)CC4)cc23)c1 | 12.4 | 82.5 | 16.7 | 4.42
11 | O=C(Nc1ccc(CN2CCOCC2)cc1)c1ccc(-c2cc(Cl)ccc2Cl)o1 | -3.41 | 20.9 | -18.1 | 21.4
12 | COc1ccc(-c2nc3cc(Cc4ccc5[nH]c(-c6ccc(OC)cc6)nc5c4)ccc3[nH]2)cc1 | 48.1 | 100 | 17.1 | 103
13 | O=C1c2ccccc2-c2nnc(-c3ccc(Br)cc3)cc21 | 16.6 | 10 | 75.4 | 88.5
14 | CCOC(=O)c1ccc2nc(-c3ccccc3)cc(O)c2c1 | 2.53 | 2.35 | 50.6 | 102
15 | CCN(CC)c1cc(C)c2cc(NC(=O)c3cccc(OC)c3)ccc2n1 | 15.1 | 16.1 | -0.167 | 86.7
16 | Cc1ccc(CSCc2ccc(C(=O)NC3CC3)o2)cc1 | 1.49 | -7.92 | 19.6 | 43.1
17 | O=C(Nc1ccc(Cl)cc1)N1CCN(c2ccc3nncn3n2)CC1 | 18 | 6.7 | 4.09 | -7.25

Row | Compound | relative % inhibition ([1]; 0.5 µM) [%] | relative % inhibition ([1]; 5 µM) [%] | relative % inhibition ([2]; 0.5 µM) [%] | relative % inhibition ([2]; 5 µM) [%]
18 | O=c1cc(NC2CCN(CCCc3ccccc3)CC2)c2cc(Cl)ccc2o1 | 10.6 | 79.8 | -5.8 | -6.17
19 | COc1cccc(NC(=O)[C@H](C(C)C)n2c(=O)[nH]c3ccccc3c2=O)c1 | 70.7 | 97.8 | 35 | 59.9
20 | CN(C)c1ccc(C=Cc2nc(=O)c3ccccc3o2)cc1 | -10.1 | -23 | 27.4 | 88.2
21 | O=C(Nc1ccccc1O)c1ccc(-c2ccc(Cl)cc2Cl)o1 | 21.2 | -5.25 | 19.3 | 17.5
22 | CCOc1ccccc1NC(=O)CN1CCN(C(=O)c2ccco2)CC1 | 11.3 | 9 | -18.2 | -2.45
23 | Oc1c(C(Nc2ccccn2)c2cccc(Oc3ccccc3)c2)ccc2cccnc12 (configuration not stated) | 1.66 | 98.2 | 18.4 | 97.7
24 | COc1cccc(O)c1CN1CCC2(CCCN(Cc3ccc(F)cc3)C2)C1 (configuration not stated) | 11.3 | 80.5 | 17.2 | 98.8
25 | Cc1ccc(-c2cc3nc4c(c(O)n3n2)CCCC4)cc1 | 5.35 | -1.24 | 4.75 | 9.04
26 | COc1cc(-c2nc(-c3ccccc3)c(-c3ccccc3)[nH]2)cc(OC)c1O | 15.2 | 29.3 | -17 | 2.98
27 | Cc1ccc2c(C)nc(Nc3nc(C)cc(-c4ccccc4)n3)nc2c1 | 38 | 88.6 | 111 | 113
28 | c1ccc(C2=Nc3ccccc3N=C(c3ccccc3)c3ccccc32)cc1 | 35.8 | 101 | 15.2 | 47.2
29 | CCOC(=O)c1c(C)n(-c2ccc(Cl)cc2)c2ccc(OC(=O)C=Cc3ccccc3)cc12 | 15.8 | 26.8 | 11.1 | 11.5
30 | c1ccc2c(NCCc3c[nH]c4ccccc34)c3ccccc3nc2c1 | 37.7 | 89.1 | -14.3 | 29.7
31 | O=C(Nc1ccc(Cl)c(Cl)c1)Nc1ccc(Cl)c(Cl)c1 | 4.74 | 96 | 17.5 | 48.8
32 | CN1CCN(c2ccc(Nc3c4ccccc4nc4ccccc34)cc2)CC1 | 100 | 101 | 91.3 | 104
33 | CCCCc1ccc(NS(=O)(=O)c2cc3c4c(c2)CCN4C(=O)CC3)cc1 | 12.3 | 1.37 | 0.5 | -7.42
